Source: PubChem BioAssay (National Center for Advancing Translational Sciences (NCATS))
Shown are actives, neighbours in structure and some others; about 7.9% of the full set was active somewhere.
FMDV inh – foot and mouth disease virus antiviral activity; hit rate 1.2% among 410,000; FMDV antiviral cell-based qHTS; AID 1159524; Potency, µM (series often up to 57.9 µM), for inactives: at the highest dose activity change, negative = inhibition, usual class: inhibitors; calls by dose curve; tested in HEK293T cells; also: read-out not given here; potency is read from the fitted curve at half-maximal effect; nearly all actives have a fitted effect of over 45% in size
MARV entry inh – Marburg virus entry inhibition. hit rate 1.8% among 300,000. Potency, µM (series often up to 37.8 µM), for inactives: top-dose activity change, negative = inhibition, most hits filed as inhibitors. Marburg virus pseudotyped entry inhibition, cell reporter; calls by dose curve; tested in HEK293 cells; also: potency is read from the fitted curve at half-maximal effect
HCV inh – inhibitors of hepatitis C virus infection; Huh7.5.1 HCVcc-Cre infection, luciferase reporter, 44 h; Potency, µM (doses to about 41.8 µM), without a hit: at the highest dose activity change, negative = inhibition, hits mostly inhibitors; hit rate 3.4% among 340,000; active = well fitted inhibition curve with a large enough effect; inconclusive = small, poorly fitted or top-dose-only effect, or another doubt; inactive = no such curve, though single readings can be large or run the other way; also: potency is read from the fitted curve at half-maximal effect
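Whole-lifecycle infectious HCVcc-Cre system; cells 1,000/well, compound then virus (~0.5 moi) added 4 h after plating, 44 h culture. Luciferase read 15 sec following 15 min substrate incubation, room temp.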
HCMV inh – inhibitors of human cytomegalovirus. HFF cells, HCMV-luciferase reporter, 72 h; hits give low values. activity change, negative = inhibition, % at 57.5 µM. hit rate 4.5% among 410,000; in the data active = activity change below about -60%; inconclusive = no clear call, values can overlap the other calls; inactive = above about -39%
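After 16 h attachment at 37C, HFF cells received test compound and HCMV-luciferase (1 PFU/cell); reporter luminescence read 72 h later, data normalized against buffer-only and known inhibitor Salinomycin.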
Lassa entry inh – inhibitors of Lassa virus binding or cell entry. Lassa virus pseudotype entry inhibition, cell reporter. Potency, µM (titrated, usually from 37.9 µM), inactives show at the highest dose activity change, negative = inhibition, actives largely listed as inhibitors. hit rate 1.2% among 300,000. AID 540256; calls by dose curve; tested in HEK293 cells; also: potency is read from the fitted curve at half-maximal effect; nearly all actives have a fitted effect of over 50% in size
The depositor's hits bear a star; u = inconclusive; x = no result given; [ ] = another dose, or the depositor's remark. % is scaled to controls: 0 for no effect and ±100 for the full control effect.

SMILES	FMDV inh	MARV entry inh	HCV inh	HCMV inh	Lassa entry inh
CC(C)(C)c1ccc(COC(=O)Nc2ccc(F)cc2)cc1	12%	u	9%	-24	13%
Cc1ccc(Cl)cc1NC1=C/C(=N\S(=O)(=O)c2cccs2)c2ccccc2C1=O	14µM*	u	10µM*	-99*	6.5µM*
O=C(Nc1ccncc1)c1ccc(Cl)c(S(=O)(=O)N2CCCC2)c1	-9%	u	u	-71*	-9%
O=C(c1ccc2nc(-c3ccco3)c(-c3ccco3)nc2c1)N1CCN(c2ccccc2)CC1	u	16µM*	u	-108*	-22%
COC(=O)N1CCN(c2ccc(Cl)c(Cl)c2)CC1	u	u	0%	-19	u
CCCNC(=O)N1CC(=O)N2[C@H](CO)[C@@H](c3ccc(Br)cc3)[C@@H]2C1	x	x	x	8	x
COc1ccccc1NS(=O)(=O)c1ccc(N2CCOCC2)c(NC(=O)c2ccco2)c1	40%	-18%[46.1 µM]	11µM*	-25	x
Cc1ccc(/C=N/NC(=O)c2ccccc2OCc2ccc(F)cc2)o1	-33%	-20%	10µM*	u	2%
COc1ccc(-c2nc(CCNC(=O)c3cc(OC)c(OC)c(OC)c3)cs2)cc1	-28%	x	x	117	12%[46.1 µM]
O=C(Nc1cccc(NC(=O)c2cccnc2)c1)c1cccnc1	x	-2%	1%	-4	22%
O=C(OCCOc1ccccc1)c1cc(S(=O)(=O)N2CCOCC2)c(Cl)cc1Cl	u	x	x	-63*	x
COc1ccc(OC)c(CCNC(=O)c2cc3c(=O)oc4ccc(C)cc4c3s2)c1	-13%	-28%[46.1 µM]	x	-6	10%[46.1 µM]
Cc1[nH]c2ccc(C(=O)NCCCN3CCN(C)CC3)cc2c1C	-26%	x	3%	17	x
CCN(CC)c1ccc(/C=N/NC(=O)c2cc(C)nc3ccccc23)cc1	u	u	17%	-15	u
O=S(=O)(NCCCc1ccccc1)c1cccc2nsnc12	3%	9%	-3%	-18	1%
COC(=O)c1cc(-c2ccc(C)cc2)c2c(=O)n(C)c(=O)n(C)c2n1	11%	u	x	-12	u
Cc1ccc(SCC(=O)OCC(=O)N(CC(C)C)c2c(N)n(Cc3ccccc3)c(=O)[nH]c2=O)c(C)c1	-23%	u	10µM*	-11	u
O=C(COc1ccccc1[N+](=O)[O-])N1CCC(c2nc3ccccc3o2)CC1	-6%	9%[46.1 µM]	x	-35	-8%[46.1 µM]
CCc1ccc(C2=C(C)C(N3CCC(C(=O)NCCc4ccco4)CC3)=NS2(=O)=O)cc1	-1%	x	x	-62*	0%[46.1 µM]
COC(=O)c1c(-n2c(C)cc(C=O)c2C)sc2c1CCCC2	x	-15%	-20%	-76*	-7%
COC(=O)C1(C(=O)OC)CC(CO)C(=O)[C@@H]1c1ccccc1 (some centres undefined)	x	-8%[14.2 µM]	x	x	x
CCOc1ccc(-c2n[nH]c(C)c2Oc2ccc(OC)cc2)c(O)c1	3%	0%	11µM*	-18	u
CNC(=O)C(=O)NCC1OCCN1S(=O)(=O)c1ccc([N+](=O)[O-])cc1 (centres undefined)	-16%	u	19%	-1	3%
O=C(NCC1CCCO1)c1cc2c([nH]c3ccccc32)c(-c2cccc(Cl)c2)n1 (centres undefined)	u	x	1.3µM*	x	x
C/C(CC(=O)Nc1ccccc1C#N)=N\NC(=O)c1ccncc1	-4%	-3%[46.1 µM]	12%	u	-21%
SMILES	FMDV inh	MARV entry inh	HCV inh	HCMV inh	Lassa entry inh
CCC(=NCCc1c[nH]c2ccccc12)c1c(O)n(C)c(=O)n(C)c1=O	16µM*	u	4.5µM*	-75*	u
CC1CCN(S(=O)(=O)c2ccc(NC(=O)c3ccncc3)cc2)CC1	u	u	11µM*	-64*	u
COCC(=O)OC/C(O)=C(\C#N)c1nc2ccccc2[nH]1	u	u	-15%	-99*	u
CN(C)c1ncc(C(=O)NCc2ccccc2Cl)cn1	-7%	x	x	-5	2%[46.1 µM]
Cc1ccc(-n2nnnc2SCC(=O)Nc2ccc(N3CCN(C)CC3)cc2)c(C)c1	-21%	x	-16%	-99*	x
O=C(Nc1nc2ccccc2[nH]1)NC1CCCCC1	-26%	u	-1%	57	11µM*
O=C(Nc1ccc(Br)c(C(F)(F)F)c1)c1ccccc1	-24%	-15%	-27%	-90*	u
COc1ccccc1NC(=O)c1nc(S(=O)(=O)Cc2ccccc2)ncc1Cl	28µM*	u	u	-113*	u
CC1=C(C(=O)OCCNC(=O)c2ccccc2O)C(c2ccccc2[N+](=O)[O-])C(C(=O)OCC2CCCO2)=C(C)N1 (centres undefined)	28µM*	u	u	u	10µM*
Cc1ccc(C2C=C(c3ccccc3)Nc3nc(N4C(=O)CCC4=O)nn32)cc1 (centres undefined)	1%	14%[46.1 µM]	-3%	-62*	-5%
CCCCC(=O)Nc1nc2ccc3nc(C)sc3c2s1	30%	x	7.9µM*	-22	x
Cc1ccc(-n2ncc(C(=O)NCc3ccc4c(c3)OCO4)c2C2CCN(C(=O)OC(C)(C)C)CC2)c(C)c1	-30%	x	x	u	u
O=C(C[C@@H]1C/C=C/CC[C@H](Cc2ccc(F)cc2)C(=O)OC[C@@H](Cc2ccccc2)NC1=O)N[C@H](CO)Cc1ccccc1	-27%	x	u	-99*	x
COc1cc(CCC(=O)Nc2ccc(C)c(S(=O)(=O)N(C)C)c2)cc(OC)c1OC	28µM*	u	u	-4	u
Cc1ccc(CNC(=O)CSc2nc3c(sc4ccccc43)c(=O)n2CCCC(=O)NCCO)cc1	0%	12%[46.1 µM]	x	8	-16%[46.1 µM]
CC(=O)Nc1ccc2nc(NC(=O)c3cccs3)sc2c1	-1%	u	-12%	93	u
Cc1cc(C)cc(OCC(=O)Nc2cccc(-c3nnc(-c4ccco4)o3)c2)c1	20µM*	-13%	-3%	62	50%[14.3 µM]
O=C(NCCCN1CCOCC1)c1cc2c([nH]c3ccccc32)c(-c2cccc(Br)c2)n1	u	x	u	-21	x
CCOc1ccc(C(=O)NNC(=O)CN2C(=O)NC3(CCCC3)C2=O)cc1	3%	-14%	-2%	-102*	4%
CNC[C@H](CC1CCCCC1)NC[C@H](Cc1ccccc1)NCCC12CC3CC(CC(C3)C1)C2	32µM*	x	1%[8.37 µM]	-105*	x
COc1ccc2c(c1OC)C(=O)OC2	-3%	x	11%	0	x
CCn1cc(C(=O)NCCc2ccccc2)c(=O)c2cc(F)c(N3CCN(C)CC3)cc21	24%	-2%	10µM*	35	5%
O=c1c2ccccc2nc2c3ccccc3c3nncn3n12	u	-4%	0%	u	1%
COc1ccc(-c2[nH]c(-c3cc(OC)c4c(c3)OCO4)nc2-c2ccccc2)cc1	-3%	u	u	-71*	u
CCOC(=O)c1c(C)oc2nc(C)nc(Nc3cc(C)ccc3OC)c12	-5%	x	x	11	u
Cc1ccc(CNC(=O)CCCn2c(=O)[nH]c3ccc(Br)cc3c2=O)cc1	-19%	12%[46.1 µM]	x	13	3%[46.1 µM]
